# G9a block: G9a (human) methyltransferase inhibition. G9a H3K9 monomethylation, AlphaScreen, 2 h. Potency, µM (top dose mostly 102 µM), actives largely listed as inhibitors. 350,000 compounds, 8.8% hits. AID 504332; also: nearly all actives have a fitted effect of over 75% in size
# Target sequence (Q96KQ7 913-1193 limits assumed): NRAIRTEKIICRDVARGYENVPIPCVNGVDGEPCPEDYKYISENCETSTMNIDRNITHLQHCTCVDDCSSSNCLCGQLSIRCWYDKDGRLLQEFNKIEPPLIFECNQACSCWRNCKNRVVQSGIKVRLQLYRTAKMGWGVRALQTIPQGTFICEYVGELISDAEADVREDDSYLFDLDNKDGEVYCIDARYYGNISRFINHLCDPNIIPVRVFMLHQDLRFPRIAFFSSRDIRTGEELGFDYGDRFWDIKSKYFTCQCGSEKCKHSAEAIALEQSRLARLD
#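 Readings reflect AlphaScreen signal from monomethyl-H3K9 antibody detection. HMT at 20 nM; substrate b-H3K9 500 nM; cofactor SAM 20 uM; 2 h RT reaction; compounds tested as titrations in qHTS with 15 min preincubation.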
# Sfp inh: inhibitors of Bacillus subtilis Sfp phosphopantetheinyl transferase; 310,000 compounds, 3.5% hits; Potency, µM, usual class: inhibitors; Biochemical Sfp PPTase activity, qHTS;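 also: the enzyme is Sfp with the accession as filed and its product quenches rhodamine fluorescence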
#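 Buffer: 50 mM Hepes-Na pH 7.6, 10 mM MgCl2, 0.01% Nonidet P-40, 0.01% BSA. Enzyme 15 nM, pre-exposed to compound 15 min; substrates then added and fluorescence change tracked over 30 min.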
# HP1b binding inh: blocks HP1-beta chromodomain binding to methylated histone tails; P83916; AlphaScreen HP1-beta / biotin-H3K9me3 peptide binding; Potency, µM (series often up to 114 µM), actives largely listed as inhibitors; 390,000 compounds, 0.56% hits; also: nearly all actives have a fitted effect of over 70% in size
# Target sequence (P83916 whole entry, looked up): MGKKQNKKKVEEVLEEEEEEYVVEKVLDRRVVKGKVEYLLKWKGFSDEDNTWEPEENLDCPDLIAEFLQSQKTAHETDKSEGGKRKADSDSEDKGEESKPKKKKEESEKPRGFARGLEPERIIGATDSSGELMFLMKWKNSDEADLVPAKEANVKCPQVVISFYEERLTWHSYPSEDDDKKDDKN
#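 Compound inhibition of the preformed complex between 50 nM HP1-beta and 50 nM biotinylated H3K9me3 peptide was read by AlphaScreen. Buffer was PBS pH 7.4 with 0.01% Tween-20. Incubations ran 30 min at room temperature, with 10 ug/mL donor/acceptor beads.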
# JMJD2A Tudor inh: JMJD2A Tudor domain (human) inhibition; O75164; AlphaScreen JMJD2A-Tudor / H3K4me3 peptide binding; Potency, µM (series often up to 114 µM), actives largely listed as inhibitors; 390,000 compounds, 4.4% hits; also: nearly all actives have a fitted effect of over 50% in size
# BAZ2B block: blocks human BAZ2B. AID 504333. Q9UIF8. 360,000 compounds, 4.4% hits. Potency, µM (titrated, usually from 114 µM), most hits filed as inhibitors. AlphaScreen BAZ2B-H3K14Ac peptide displacement; also: nearly all actives have a fitted effect of over 60% in size
#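 BAZ2B 50 nM plus b-H3(5-23)K14Ac 50 nM, PBS pH 7.4/0.01% Tween-20, 30 min RT; compound added (max 110 uM), 30 min RT; streptavidin donor/Ni-chelate acceptor beads 10 ug/mL final, 20 min dark; AlphaScreen read.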
# 12-LOX inh: blocks human arachidonate 12S-lipoxygenase; Potency, µM (top dose mostly 108 µM), actives largely listed as inhibitors; 580,000 compounds, 1.1% hits; AID 1671190; purified 12hLO, xylenol orange hydroperoxide absorbance; P18054
#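 Hydroperoxide product was detected by ferrous iron/xylenol orange as the 573 to 405 nm absorbance ratio. Arachidonic acid at 40 uM (final) was turned over for 30 min at room temperature by 150 nM human 12hLO, pH 7.0 Hepes buffer, after 15 min compound preincubation.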
# A number is an active result; i = inactive; ? = inconclusive; nt = no result shown; ! = not active in a repeat; [ ] = remark or other dose. The list is not random: actives were taken first. Their share in the collection is about 8.7%. Calls follow the shape of the dose curve; as a rule, active = well fitted curve in the direction sought with a large enough effect; inconclusive = small, poorly fitted or top-dose-only effect, or another doubt; inactive = no such curve, though single readings can be large; an effect the other way counts as inactive or inconclusive.
SMILES,G9a block,Sfp inh,HP1b binding inh,JMJD2A Tudor inh,BAZ2B block,12-LOX inh
O=C(O)c1ccc(N/N=C/c2cccc3cccnc23)cc1,nt,i,i,i[11.4 µM],71µM,i
COCC(=O)N[C@@H]1CN(Cc2ccccc2F)C[C@H]1CO,nt,nt,nt,nt,nt,i
O=S(=O)([O-])CCC[n+]1c(SCCCS(=O)(=O)O)sc2ccc(Cl)cc21,25µM,3.2µM,i,79µM,?,i
C=CCn1c(N)c(C(=O)NC2CCCCC2)sc1=S,i,15.8µM,i,i,i,i
COc1ccc(C(CNC(=O)C(=O)Nc2ccc3c(c2)OCO3)N2CCN(C)CC2)cc1 (configuration not stated),i,nt,i,i,i,?
Cn1nc(C(=O)N2CCCC(CNC(=O)c3ccc(-c4ccccc4)cc3)C2)ccc1=O (configuration not stated),nt,nt,nt,nt,nt,i
O=C(c1cc2c(s1)CCC2)N1C(=O)c2ccccc2S1(=O)=O,40µM,i,i,?,50µM,?
COc1cc(/C=C2/C(=O)CNC2=O)ccc1O,45µM,?,i,i,i,i
CCOC(=O)C(=CN=C(N)Nc1nc2ccccc2o1)C(=O)OCC,i,i,i,i,i,i
CCOC(=O)C1CCCN(CC(=O)c2ccc(F)cc2)C1 (configuration not stated),?,50µM,?,3.5µM,20µM,?
CC(=O)c1ccc(C#CC(C)(C)O)s1,13µM,i,i,i,i,i
Cn1cc(CN[C@H]2[C@H](O)[C@H](O)C[C@@H]2c2cccnc2)c2ccccc21,nt,nt,nt,nt,nt,45µM
COc1cc(C2CC(=O)Oc3c2c(=O)n(C)c2ccccc32)cc(OC)c1OC (configuration not stated),i,i,?,i,50µM,i
C/C(=N\NC(=O)c1ccc2c(c1)OCO2)c1ccc2c(c1)OCO2,i,i,i,i,i,i
Cc1ccc(CCCOC(=O)CN2CCCCC2)cc1,i,i,i,i,i,i
CN(C)c1cccc2c(C=C(C#N)C#N)ccc(N(C)C)c12,8.9µM,i,22µM,16µM,20µM,i
O=C(C=Cc1ccco1)c1ccco1,nt,nt,i,i,nt,8.9µM
CCn1cc(S(=O)(=O)c2ccc(C)cc2)[nH]c1=O,i,i,i,i,i,i
COc1cccc(C(=O)N2N=C(c3cccc(OC)c3)CC2(O)C(F)(F)F)c1 (configuration not stated),i,i,i,i,i,i
COc1ccccc1CCNC(=O)c1cccc(N2CCCCS2(=O)=O)c1,nt,nt,nt,nt,nt,i
COc1ccc(OC(=O)C2CC(=O)N(c3ccc(C)cc3)C2)cc1 (configuration not stated),?,i,i,i,i,i
COc1ccc(-n2c(=S)[nH]c3cc(C(=O)NCCCN4CCOCC4)ccc3c2=O)cc1,28µM,i,i,i,i,i
Cc1ncc(CO)c2c1Oc1nc(-c3ccc(Cl)cc3)nc(SCC(=O)N3CCCCC3)c1C2,?,nt,i,i,?,i
CC(=O)O[C@@H]1C(CO[Si](C)(C)C(C)(C)C)=C(Br)C(=O)[C@@H]2O[C@]12C,nt,50µM,nt,nt,nt,nt
Cc1cc(NC(=O)Cn2c(=O)n(-c3ccc(C)c(C)c3)c(=O)c3sccc32)no1,nt,nt,nt,nt,nt,i
SMILES,G9a block,Sfp inh,HP1b binding inh,JMJD2A Tudor inh,BAZ2B block,12-LOX inh
COc1ccc(NC(=O)c2c(NC(=O)c3cccc(C)c3)sc3c2CCCC3)cc1,?,nt,i,i,i,?
COc1ccc(NC(=S)NC(=O)c2cc3ccccc3o2)c(OC)c1,10µM,i,i,i,i,?
C[C@H](NC[C@H](O)CP(=O)(O)Cc1ccccc1)c1ccc(Cl)c(Cl)c1,i,89µM!,nt,nt,nt,20µM!
COc1ccc(C(=O)OCc2cc(=O)n3oc(C)cc3n2)cc1NC(=O)C(C)(C)C,nt,nt,nt,nt,nt,i
Cc1nc(C)c(N)c(=O)[nH]1,50µM,i,i,i[11.4 µM],i,i
O=C(Cc1cccc(F)c1)N1CCC2(CC1)NC(=O)N(c1cccc(F)c1)N2,nt,nt,nt,nt,nt,6.31µM
O=c1[nH]c(/C=C\c2cccc(O)c2)nc(O)c1[N+](=O)[O-],i,i,i,i,i,i
C=CC[n+]1c(C)csc1Nc1ccc(C(=O)O)cc1,?,i,i,i,?,i
O=C(COc1ccccc1)NC1CCSc2ccccc21 (configuration not stated),6.3µM,nt,i,i,i,i
CCOc1cc(NC(=O)c2ccco2)c(OCC)cc1NC(=O)Cc1ccc(OC)c(OC)c1,i,i,i,i,i,i
Cn1cccc1CC(=O)N/N=C/c1ccco1,nt,i,i,i,?,i
O=C(N/N=C/c1ccco1)Nc1ccccc1,79.4µM,i,i,i,i,i
Cc1cc(N)c2cc(NC(=O)Nc3ccc4nc(C)cc(N)c4c3)ccc2n1,nt,7.94µM,nt,nt,nt,?
CN(C)c1ncccc1CNC(=O)C1CCCN(S(C)(=O)=O)C1 (configuration not stated),nt,nt,nt,nt,nt,i
CCC(CC)c1nnc(NC(=O)COc2ccc3c(c2)OCO3)s1,8.9µM,25µM,?,?,?,?
Cc1ccc(S(=O)(=O)n2nc(C)c(S(=O)(=O)N3CCCCCC3)c2C)cc1C,i,nt,i,i,i,i
CC(C)(C)C(=O)NC1CCCc2ccccc21 (configuration not stated),nt,nt,nt,nt,nt,i
COc1cc(-c2ccc(Nc3ccccc3C(=O)O)c(OC)c2)ccc1Nc1ccccc1C(=O)O,0.79µM,50µM,35µM,?,5.6µM,35µM
CCOc1ccc(-c2cccc(NS(=O)(=O)c3cc([N+](=O)[O-])ccc3Cl)c2)nn1,50.1µM,nt,i,i,?,i
CCOC(=O)C(=CNC(N)=O)C(=O)OCC,nt,nt,nt,nt,nt,i
CC[C@@H](C)[C@@H](CO[C@@H](Cc1ccccc1)C(=O)N[C@@H](CCS(C)(=O)=O)C(=O)OC(C)C)NC[C@@H](N)CS,22µM,i,nt,nt,nt,?
COc1ccc(Cc2nnc(Nc3cccc(Cl)c3)[nH]c2=O)cc1OC,nt,nt,nt,nt,nt,i
O=C(NNC(=S)NC(=O)c1ccccc1)c1cccc([N+](=O)[O-])c1,28µM,i,i,i,i,?
C=C(C)C1CCC(C)(O)CC1 (configuration not stated),nt,nt,nt,nt,nt,i
CCOc1ccc2c(=O)c(Oc3cccc(OC)c3)coc2c1,nt,nt,nt,nt,nt,i
S=C(c1ccc2c(c1)OCO2)N1CCOCC1,31.6µM,i,i,i,i,i
CCOC(=O)c1cccc(NC(=O)CSc2nnc(CNc3ccc(C)cc3)n2CC)c1,?,i,i,i,50µM,i
COC(=O)c1cnn(-c2ccc(C(=O)Nc3cc(Cl)ccc3C)cc2)c1N,nt,nt,nt,nt,nt,i
CSc1nc2sc3c(c2c(=O)n1-c1ccccc1)CC(C(C)C)OC3 (configuration not stated),nt,nt,nt,nt,nt,i
